Compound activity deposited in PubChem BioAssay by NMMLSC.
CIT2-GFP yeast = modulators of CIT2-GFP expression in yeast, primary screen, S. cerevisiae, GFP fusion, multiplex flow cytometry, MLPCN library | AID 2029, 2009 | GFP response vs DMSO, % at 10 µM | actives 0.065% (n = 320,000) | S. cerevisiae CIT2-GFP strain, 3 h; 100 means same as DMSO wells;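 active = GFP response relative to DMSO above a set limit, near the screen mean plus 3 SD, cut at about 150% in these data; inconclusive = Fewer than 70 cells measured for a yeast strain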;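 note: ratio of well median GFP fluorescence to mean of DMSO wells on the plate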
LAP4 TOR yeast = modulators of LAP4-GFP expression in yeast, primary screen, S. cerevisiae, multiplex flow cytometry, MLPCN library | 3 h; median GFP as percent of DMSO wells | GFP response vs DMSO, % at 10 µM | actives 0.34% (n = 320,000);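 active = GFP response vs DMSO above a set limit, about the screen mean plus 3 SD, cut at about 150% in these data; inconclusive = under 70 cell events counted for the yeast strain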
RPL19A TOR yeast = RPL19A-GFP expression modulators in yeast, primary screen, cell-based, S. cerevisiae, multiplex flow cytometry, MLPCN; percent response vs DMSO, % at 10 µM; actives 0.3% (n = 330,000); S. cerevisiae RPL19A-GFP strain, 3 h; hits give low values;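 active = percent response vs DMSO below 50%; inconclusive = fewer than 70 events counted for the yeast strain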;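 note: median channel GFP fluorescence of the barcoded RPL19A-GFP strain; ratio of sample median GFP to plate DMSO average so 100% = DMSO; lower means less RPL19A-GFP as with rapamycin TOR inhibition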
AGP1-GFP MLPCN = modulators of AGP1-GFP expression in yeast TOR pathway, primary screen, cell-based, multiplex flow cytometry, S. cerevisiae, MLPCN library | 3 h; GFP as percent of DMSO wells | GFP response vs DMSO, % at 10 µM | actives 0.02% (n = 320,000) | AID 2066, 2009;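 active = GFP response relative to DMSO above a set limit, near screen average plus 3 SD, cut at about 150% in these data; inconclusive = fewer than 70 cells counted for the yeast strain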;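 note: median GFP channel fluorescence of the gated AGP1 strain per well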
MEP2-GFP yeast = modulators of MEP2-GFP levels in yeast, primary screen, S. cerevisiae, multiplex flow cytometry, MLPCN library; S. cerevisiae MEP2-GFP strain, 3 h; 100% = DMSO control level; actives 0.51% (n = 330,000); GFP response vs DMSO, % at 10 µM;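 active = GFP response versus DMSO above a set limit, roughly screen mean plus 3 SD, cut at about 180% in these data; inconclusive = fewer than 70 cells counted for a yeast strain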;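 note: median GFP fluorescence of the barcode-gated MEP2-GFP cells per well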
Myeloid diff 2 = induction of myeloid progenitor differentiation, primary screen, cell-based, flow cytometry, MLPCN library; AID 624256, 2012; ER-HoxA9 myeloid progenitors, lysozyme-GFP differentiation; calls only at 10 µM; actives 1% (n = 360,000);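 active = normalized GFP-positive differentiation at or above the plate's own cutoff, the solvent-only control mean plus 3 SD; inconclusive = no clear call, values can overlap the other calls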;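 note: cells exposed to compound for four days before flow analysis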
LAP4-GFP pick2 = LAP4-GFP expression modulators in yeast, confirmation, cell-based, second cherry pick, flow cytometry. shares compounds with LAP4 TOR yeast. actives 20% (n = 590). GFP response vs DMSO, % at 10 µM. S. cerevisiae LAP4-GFP strain, 3 h. AID 2621, 2010;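 active = GFP signal as percent of the solvent control above about 150%, meaning raised reporter expression, limit read from the data; inconclusive = fewer than 70 cells counted in the well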;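 note: ratio of well median GFP fluorescence to plate DMSO mean so 100% = DMSO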
MEP2-GFP pick2 = modulators of MEP2-GFP levels in yeast, confirmation, S. cerevisiae, flow cytometry GFP, second cherry picks; shares compounds with LAP4 TOR yeast; S. cerevisiae MEP2-GFP strain, 3 h; GFP response vs DMSO, % at 10 µM; actives 10% (n = 590); AID 2622, 2010;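 active = GFP signal above 150% of the solvent control wells, that is a rise of more than half; inconclusive = fewer than 70 yeast cells counted in the well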;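 note: median channel GFP fluorescence of all gated yeast cells per well; ratio of median GFP to plate DMSO average so 100% = DMSO level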
RPL19A-GFP pick2 = RPL19A-GFP modulators in TOR pathway yeast, confirmation, cell-based, S. cerevisiae, flow cytometry, second cherry pick | shares compounds with LAP4 TOR yeast | S. cerevisiae RPL19A-GFP strain, 3 h; hits give low values; 100% means same as DMSO wells | GFP response vs DMSO, % at 10 µM | actives 3% (n = 590);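 active = under 65% GFP response relative to DMSO; inconclusive = yeast strain with under 70 measured events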;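 note: median GFP channel fluorescence per well over the all cells gate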
CIT2 GFP CP2 = modulators of CIT2-GFP expression in yeast, confirmation, flow cytometry, second cherry pick, single plex; shares compounds with LAP4 TOR yeast; S. cerevisiae CIT2-GFP strain, 3 h; DMSO control wells read 100%; actives 8% (n = 590); GFP response vs DMSO, % at 10 µM;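 active = GFP response vs DMSO above about 150%, limit read from the data; inconclusive = fewer than 70 events counted for a yeast strain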;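 note: median green fluorescence per well over all gated yeast cells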
AGP1-GFP pick2 = AGP1-GFP expression modulators, hit retest, confirmation, cell-based, flow cytometry, S. cerevisiae, cherry pick set 2; shares compounds with LAP4 TOR yeast; S. cerevisiae AGP1-GFP strain, 3 h; percent response vs DMSO, % at 10 µM; 590 tested, under 10 active; AID 2643, 2010;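 active = over 150 percent of DMSO response; inconclusive = yeast strain measured with under 70 events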;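 note: median GFP channel fluorescence over all cells without mother daughter split; sample median GFP divided by mean DMSO control so 100% equals DMSO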
Yeast autofluor = compound autofluorescence in yeast s288c, dose response, artefact control for yeast TOR pathway GFP screen, s288c strain | fluorescence change (kMESF span) at 33 µM | AID 2757, 2010 | shares compounds with LAP4 TOR yeast | S. cerevisiae s288c, 520 nm autofluorescence, flow cytometry, 3 h; hits give high values; zero means same as solvent-only cells | 610 tested, under 10 active;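 active = fluorescence span over the dose series, or activity score, above about 33, limit read from the data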
Active calls of the source: *; i = inactive; ? = inconclusive; nt = not tested or not shown; + = active, no number; [ ] = dose if it differs, or a comment. Only some compounds are listed: those with a hit (about 1.8% of all), similar ones and a draw of the others.

SMILES	CIT2-GFP yeast	LAP4 TOR yeast	RPL19A TOR yeast	AGP1-GFP MLPCN	MEP2-GFP yeast	Myeloid diff 2	LAP4-GFP pick2	MEP2-GFP pick2	RPL19A-GFP pick2	CIT2 GFP CP2	AGP1-GFP pick2	Yeast autofluor
CC(=O)/C=C1\N(C)c2ccc(C)cc2C1(C)C	96	97	96	104	97	i	nt	nt	nt	nt	nt	nt
O=C(/C=C/c1ccccc1[N+](=O)[O-])c1ccccc1Br	83	156*	97	92	104	i	nt	nt	nt	nt	nt	8.8
Cc1ccnc2nc(C(=O)OCC(=O)N(Cc3ccccc3)C(C)C)nn12	102	107	101	103	105	i	nt	nt	nt	nt	nt	nt
COc1cc(C=C2C(=O)c3ccccc3C2=O)cc(OC)c1OC	89	121	100	89	90	+	105	103	93	96	103	0.2
O=C(CC(=O)c1ccccc1)Nc1cc(C(F)(F)F)ccc1Cl	92	99	106	94	105	i	100	112	101	102	99	nt
O=C(O)CC(=O)Nc1cc(Cl)ccc1O	96	96	93	98	108	i	97	106	99	102	99	nt
CC(=O)Oc1cccc(N2C(=O)c3cccc4c([N+](=O)[O-])ccc(c34)C2=O)c1	133	178*	112	79	227*	?	177*	281*	114	225*	111	6.1
CCOC(=O)c1[nH]c2ccccc2c1NC(=O)NC(C)C	108	116	104	110	109	i	nt	nt	nt	nt	nt	nt
O=C(c1ccc(Cl)cc1)N1CCC(O)(CSc2ccccc2)CC1	101	93	63	26	160	i	105	107	99	103	96	nt
O=C(/C=C/c1ccc([N+](=O)[O-])cc1)OCC(=O)N1CCOCC1	100	101	102	102	103	i	nt	nt	nt	nt	nt	nt
COc1ccc(Cc2nc3ccc(C(=O)N(C)C(C)c4ccon4)cc3o2)cc1 (stereo unspecified)	98	190*	101	106	82	i	100	101	98	96	100	nt
CCN(CC(=O)Nc1c(F)cccc1F)C(=O)COc1cccc2c1OC(C)(C)C2	78	185*	83	108	83	i	96	98	100	106	102	nt
O=C1N=c2ccccc2=C1c1c(O)n(-c2cccc(F)c2)[nH]c1=O	74	200*	77	89	97	i	147	105	94	110	94	nt
CC(=O)Oc1oc(-c2ccccc2)nc1C=Nc1ccc(N(C)C)cc1	94	110	101	102	98	i	nt	nt	nt	nt	nt	0
